Most compounds without a hit are left out; they make up all but 8% or so of the library.
HT1080NT lethal = kills 2HG-producing HT-1080-NT fibrosarcoma cells; actives 1.6% (n = 360,000); HT-1080-NT fibrosarcoma viability, CellTiter-Glo ATP luminescence, 48 h; Potency, µM (series often up to 46.1 µM), inactives show top-dose activity, negative = less viability, usual class: cytotoxic;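 further: NT is the 2HG producing partner of a matched IDH1 knockdown line; 0% = DMSO-treated cells and -100% = media-only wells without cells; nearly all actives have a fitted effect of over 55% in size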
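Toxicity toward the 2HG-producing NT line was scored as %Activity, normalised to DMSO and no-cell wells, from CellTiter-Glo luminescence after 48 hours' treatment.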
KB-V1 cytotox = kills drug-selected multidrug resistant KB-V1 cells. AID 1347076. Potency, µM (top dose mostly 46.1 µM), hits mostly cytotoxic. actives 3.4% (n = 400,000). KB-V1 MDR cells viability, CellTiter-Glo, 72 h; further: on the % scale 0 is the no-effect control and ±100 the full control effect; nearly all actives have a fitted effect of over 60% in size
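Drug-selected KB-V1 cells, grown in DMEM lacking phenol red with 10% FBS, receive compound titrations; after three days at 37 degrees C, surviving cell ATP is quantified by CellTiter-Glo luminescence and responses normalized and curve-fitted.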
MCF10A rerep = induces DNA re-replication in MCF 10a normal breast cells. MCF 10A DNA re-replication, Hoechst nuclear intensity, 48 h. actives 2.9% (n = 350,000). AID 624296. Potency, µM (highest dose often 46.1 µM), inactives show at the top dose activity, positive = re-replication, usual class: activators; further: % of control where 0% means no effect; nearly all actives have a fitted effect of over 50% in size
HT1080 IDH1KD tx = HT-1080 IDH1 knockdown cell toxicity (counter line); actives 2% (n = 360,000); HT-1080 IDH1 knockdown viability, ATP luminescence, 48 h; Potency, µM (titrated, usually from 46.1 µM), for inactives: at the top dose activity, negative = toxicity, actives largely listed as cytotoxic;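 further: 0% = DMSO wells and -100% = cell-free medium wells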
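Assay cells: HT-1080 with IDH1 knockdown, 750 per well, RPMI/5% FBS. Exposure: 48 h at 37 °C following 2 h pre-incubation. Read: CellTiter-Glo luminescence; fitted concentration-response, curve class assigned.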
SW480 rerep = inducers of DNA re-replication in SW480 colon cancer cells; actives 1.8% (n = 340,000); SW480 DNA re-replication, Hoechst DNA content imaging, 48 h; Potency, µM (highest dose often 46.1 µM), for the others: at the top dose re-replication activation, usual class: activators; further: % of control where 0% means no effect; nearly all actives have a fitted effect of over 55% in size
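SW480 cells exposed to compounds for 48 hr at 37 C, 5% CO2, then Hoechst-stained 40 min. Nuclear DNA content imaged by fluorescence scanning (405 nm excitation, 500-530 nm emission); re-replication scored as increased high-intensity nuclei.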
KB-3-1 cytotox = kills parental KB-3-1 adenocarcinoma cells | KB-3-1 viability, CellTiter-Glo ATP luminescence, 72 h | actives 1.4% (n = 400,000) | AID 1347075 | Potency, µM (doses to about 46.1 µM), hits mostly cytotoxic; further: on the % scale 0 is the no-effect control and ±100 the full control effect; nearly all actives have a fitted effect of over 60% in size
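Cytotoxicity measured as CellTiter-Glo luminescence after 72 h at 37 C. Compound titrations were pinned onto drug-naive KB-3-1 parental adenocarcinoma cells grown in DMEM with 10% FBS, and normalized data fitted to concentration-response curves.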
* hit, by the source's call; i = inactive; ? = inconclusive; . = not tested or not shown; [ ] = another dose, or the depositor's remark. The call rests on the fitted dose curve; in most records, active means well fitted curve in the direction sought with a large enough effect; inconclusive means small, poorly fitted or top-dose-only effect, or another doubt; inactive means no such curve, though single readings can be large; an effect the other way counts as inactive or inconclusive. Potency means the concentration at half of the fitted maximal effect.

SMILES | HT1080NT lethal | KB-V1 cytotox | MCF10A rerep | HT1080 IDH1KD tx | SW480 rerep | KB-3-1 cytotox
Cc1c(C=O)c(C=O)c(C)n1Cc1ccccc1 | 8.2µM* | ? | 10µM* | 4.1µM* | ? | ?
OC1CN=C2CCCc3c2n(c2ccc(Cl)cc32)C1 (configuration not stated) | -30% | i | ? | -13% | 3% | ?
COc1cc(SC#N)ccc1N=Cc1c(C)[nH]n(-c2ccc(C)cc2C)c1=O | 1% | i | 2% | -12% | 3% | i
O=C1c2ccccc2-c2onc3ccc(NCc4ccco4)c1c23 | -21% | 10µM* | -3% | ? | ? | i
Cc1cc(C(=O)N2CCc3ccccc32)n(-c2ccccc2)n1 | ? | ? | ? | ? | ? | 10µM*
OC(COc1cccc2ccccc12)CN1CCN(c2ccccc2Cl)CC1 (configuration not stated) | ? | i | 18µM* | ? | ? | i
Cc1cc(C)cc(NC(=O)CCn2c(=O)c3cccn3c3ccccc32)c1 | -18% | ? | 8.2µM* | ? | -13% | 9.2µM*
COc1ccc(OC)c(S(=O)(=O)N(C)CC(=O)O)c1 | 21% | i | 0% | 17% | -1% | i
Cc1cc(NC(=O)CSc2nccn2-c2cccc(C)c2C)no1 | ? | 10µM* | ? | ? | ? | ?
Cc1ccc(F)cc1C(=O)N1CCOCC1c1cc(C(=O)Nc2ccccc2)no1 (configuration not stated) | 2% | i | . | 3% | . | i
CCn1c(C)c(C)c2cc(C(=O)NCc3cccc(C)c3)ccc21 | . | i | . | . | . | i
Cc1ccc(C(=O)NC(=S)Nc2ccc(NC(=O)c3cccs3)cc2)cc1[N+](=O)[O-] | ? | i | ? | 21µM* | -4% | i
CSc1nc(S(=O)(=O)c2ccccc2)c(Cl)s1 | -3% | ? | 15% | -1% | -5% | i
CC(/C=N/NC(=O)COc1ccccc1C)=N\NC(=O)COc1ccccc1C | -2% | i | -3% | -2% | -2% | i
CCN(CC)CC(=O)Nc1ccc(/C(C)=N/NC2=NCCN2)cc1 | -20% | i | 23µM* | -1% | 18µM* | i
Cn1nc(-c2ccccc2)c(CO)c1Oc1ccc(F)cc1 | 4% | i | 21µM* | 4% | -1% | i
CN(Cc1ccccc1)C(=O)c1ccccc1NC(=O)c1ccccc1 | 5% | 23µM* | 0% | 3% | -3% | i
CCC(c1nnnn1-c1c(C)cccc1C)N1CCN(c2ccc(C(F)(F)F)cc2[N+](=O)[O-])CC1 (configuration not stated) | 29µM* | i | . | -10% | . | i
O=C(NC(=S)Nc1ccc(N2CCCCC2)cc1)c1ccco1 | 7.1µM* | 8.2µM* | ? | 14µM* | ? | i
Cc1cnc(C(=O)Nc2cccc3cccnc23)cn1 | ? | ? | ? | ? | ? | 5.2µM*
Cc1ccc(C)c2[nH]c(=O)c(CN(CC3CCCO3)C(=O)NC3CCCCC3)cc12 (configuration not stated) | ? | 15µM* | 9% | -15% | 0% | i
CC(/C=N\N1CCN(c2ccc(Cl)cc2)CC1)=C\c1ccccc1 | 0% | i | 1% | -3% | 4% | i
CCOC(=O)CC1=C(C(=O)OCC)C(c2cccs2)C(C#N)=C(N)O1 (configuration not stated) | 17% | ? | -7% | 12% | -7% | i

High-throughput results: PubChem, National Center for Advancing Translational Sciences (NCATS)
